High-throughput results from PubChem BioAssay.
Compounds with a hit are over-represented: about 7.7% of the library has one in this group of screens.
Giardia FBPA inh: qHTS Assay for Inhibitors of Fructose-1,6-bisphosphate Aldolase from Giardia Lamblia. purified Giardia FBPA. Potency, µM (highest dose often 59.6 µM), for inactives: top-dose activity, negative = inhibition, most hits filed as inhibitors. A8B2U2. actives 0.71% (n = 290,000). AID 2451, 2010; note: potency is the fitted concentration of half-maximal effect; nearly all actives have a fitted effect of over 55% in size
Target sequence (A8B2U2 whole entry, looked up): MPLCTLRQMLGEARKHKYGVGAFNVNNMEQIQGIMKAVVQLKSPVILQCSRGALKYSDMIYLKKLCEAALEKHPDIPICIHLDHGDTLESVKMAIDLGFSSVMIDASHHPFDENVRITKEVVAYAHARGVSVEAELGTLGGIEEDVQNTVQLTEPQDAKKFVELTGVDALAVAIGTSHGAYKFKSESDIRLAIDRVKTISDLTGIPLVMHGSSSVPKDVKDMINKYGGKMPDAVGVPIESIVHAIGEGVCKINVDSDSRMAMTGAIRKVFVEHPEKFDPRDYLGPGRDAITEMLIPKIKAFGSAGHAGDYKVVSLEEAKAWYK
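40 nM FBPA preincubated 10 min at RT with compound (up to 57.5 uM final), then substrate plus GAPDH/TPI/NAD/arsenate coupling and diaphorase/resazurin added. Fluorescence read after 20 min at RT, 525/598 nm.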
RE007 growth inh: qHTS Assay for Inhibitors of the HIV-1 protein Vpr; AID 651644, 2012; actives 0.21% (n = 360,000); Potency, µM (doses to about 92.2 µM), for the others: at the top dose activity change, negative = less growth, hits mostly inhibitors; S. pombe RE007 Vpr strain, BacTiter-Glo ATP luminescence, 24 h; active = well fitted falling curve with a large enough effect; inconclusive = small, poorly fitted or top-dose-only effect; inactive = no such curve, though single readings can be large or run the other way; note: potency is the fitted concentration of half-maximal effect; nearly all actives have a fitted effect of over 50% in size
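Fission yeast strain RE007, carrying one chromosomally integrated HIV-1 vpr copy, was seeded at OD 0.01 in PMG+AL medium with 23 nL pinned compound. After 24 h at 30 °C and 99% humidity, viability was read by BacTiter-Glo luminescence.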
Sm TGR block: qHTS Assay for the Inhibitors of Schistosoma Mansoni Peroxiredoxins. purified TGR, DTNB reduction, TNB absorbance 405 nm. Potency, µM (doses to about 114 µM), for inactives: top-dose activity change, negative = inhibition, most hits filed as inhibitors. actives 3% (n = 360,000); note: potency is the fitted concentration of half-maximal effect; nearly all actives have a fitted effect of over 60% in size
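TGR 20 nM + NADPH 100 uM (dispensed conc.), cpd preinc 15 min RT; start with NADPH (500 uM addition) then DTNB (15 mM addition). Kinetic TNB absorbance, 405 nm filter. Four-parameter Hill fit across titration.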
HCMV inh: qHTS Assay for inhibitors of the human cytomegalovirus (HCMV) | activity change, negative = inhibition, % at 57.5 µM | HFF cells, HCMV-luciferase reporter, 72 h; stronger effect = lower value | actives 4.5% (n = 410,000); in the data active = activity change below about -60%; inconclusive = no clear call, values can overlap the other calls; inactive = above about -39%
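Two compound doses tested in HFFs infected with HCMV-luciferase, MOI 1 PFU/cell, 72 h at 37C. Lysate luminescence read with OneGlo; data normalized against buffer-only and 10uM Salinomycin inhibitor controls.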
Tb PYK inh: qHTS of Trypanosoma Brucei Inhibitors. TbPYK enzyme, Kinase-Glo Plus ATP luminescence, 45 min. Potency, µM (top dose mostly 76.8 µM), inactives show at the highest dose activity, negative = inhibition, usual class: inhibitors. actives 0.12% (n = 410,000). pyruvate kinase (Trypanosoma brucei), Q57TT1; note: potency is the fitted concentration of half-maximal effect; nearly all actives have a fitted effect of over 50% in size
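Luminescent Kinase-Glo Plus end-point after 45 min room-temperature reaction of T. brucei pyruvate kinase started with 130 uM ADP (final). Buffer TEA 50 mM pH 7.2 with KCl, MgCl2, BSA, Tween-20; titration-based qHTS with fitted concentration-effect curves.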
FMDV antiviral: High Throughput Screening for Foot and Mouth Disease Virus Antivirals | actives 1.2% (n = 410,000) | Potency, µM (series often up to 57.9 µM), without a hit: top-dose activity change, negative = inhibition, usual class: inhibitors | FMDV antiviral cell-based qHTS | AID 1159524, 2015; calls by dose curve; tested in HEK293T cells; note: read-out not given here; potency is the fitted concentration of half-maximal effect; nearly all actives have a fitted effect of over 45% in size
Numbers without * were called inactive. Unless noted, calls come from the whole dose curve; as a rule, active = well fitted curve in the direction sought with a large enough effect; inconclusive = small, poorly fitted or top-dose-only effect, or another doubt; inactive = no such curve, though single readings can be large; an effect the other way counts as inactive or inconclusive. % is set by controls: 0 for no effect and ±100 for the full control effect.

For O=c1c(N2CCN(c3cccc(C(F)(F)F)c3)CC2)csc2ccccc12 the results were Sm TGR block 2%, HCMV inh -4, Tb PYK inh -6% and FMDV antiviral -25%.
Screening COc1ccc(CCC(=O)Nc2c(-c3ccc(N(C)C)cc3)[nH][nH]c2=O)cc1 returned RE007 growth inh -5%, HCMV inh -68*, Tb PYK inh -14% and FMDV antiviral -9%.
`O=C(CCS(=O)(=O)c1nc(-c2cccs2)cc(C(F)(F)F)n1)Nc1ccc(F)c(Cl)c1` gave Sm TGR block -28%, HCMV inh -99*, Tb PYK inh -2% and FMDV antiviral 35µM*.
`CN(C)c1ccc(-c2nc3ccccn3c2Nc2ccc3c(c2)OCCO3)cc1` gave Sm TGR block -7%, HCMV inh -96*, Tb PYK inh 3% and FMDV antiviral 17%.
O=C(CCN1C(=O)/C(=C/c2cccs2)SC1=S)Nc1ccc(C(=O)O)c(O)c1 was read as RE007 growth inh 4%, Sm TGR block 0%, HCMV inh inconclusive, Tb PYK inh -6% and FMDV antiviral 10%.
Screening CC(C)c1ccc(S(=O)(=O)/N=C2\C=C(NS(=O)(=O)c3ccccc3)C(=O)c3ccccc32)cc1 returned Giardia FBPA inh inconclusive, RE007 growth inh inconclusive, Sm TGR block inconclusive, HCMV inh -31, Tb PYK inh 0% and FMDV antiviral 18%.
For O=c1cc(-c2ccccc2Br)[nH]c2ccccc12 the results were HCMV inh -90*.
Screening C/C=C/C(=O)Nc1cccc(C2=NOC3(C2)C[C@@H](C(N)=O)N(C(=O)c2cc([N+](=O)[O-])cc([N+](=O)[O-])c2C)C3)c1 (stereo not given in full) returned Giardia FBPA inh -11%, RE007 growth inh 3%, Sm TGR block 3%, HCMV inh -74*, Tb PYK inh -3% and FMDV antiviral 3%.
CC(=O)N1c2ccc(S(=O)(=O)N3CCC(C(=O)N4CCN(c5ccc(Cl)cc5)CC4)CC3)cc2CC1C (stereo not given) was read as RE007 growth inh 1%, Sm TGR block 7%, HCMV inh -74*, Tb PYK inh -12% and FMDV antiviral inconclusive.
For CCN(Cc1ccccc1)S(=O)(=O)c1ccc(N2CCCCS2(=O)=O)cc1 the results were Sm TGR block 6%, HCMV inh -37, Tb PYK inh 2% and FMDV antiviral inconclusive.
Screening CCCCn1c(O)c(/C(CC)=N/N2CCCCC2c2cccnc2)c(=O)[nH]c1=S (stereo not given) returned Giardia FBPA inh -14%, RE007 growth inh -4%, Sm TGR block -1%, HCMV inh -63*, Tb PYK inh -2% and FMDV antiviral 0%.
For CC(C)(C)c1ccc(C(=O)NCCOc2ccccc2F)cc1 the results were Giardia FBPA inh 1%, RE007 growth inh -20%, Sm TGR block 4%, HCMV inh -69*, Tb PYK inh -14% and FMDV antiviral 35µM*.
`C#CCN(C[C@H]1[C@H](OC(=O)Nc2c(C)noc2C)[C@H](OC(=O)Nc2c(C)noc2C)C[C@@H](C(=O)OC)[C@H]1C(=O)OC)S(=O)(=O)c1ccc(C)cc1` gave RE007 growth inh -2%, HCMV inh -2, Tb PYK inh 1% and FMDV antiviral 32µM*.
Screening Cc1cccc2c1-c1sc(C(=O)NCCCN3CCN(c4ccccc4F)CC3)cc1CO2 returned Sm TGR block 0%, HCMV inh -108*, Tb PYK inh 2% and FMDV antiviral inconclusive.
Screening O=[N+]([O-])c1ccc(CN2CCN(c3ccccc3Cl)CC2)o1 returned Giardia FBPA inh inconclusive, RE007 growth inh 0%, Sm TGR block 0%, HCMV inh -20, Tb PYK inh 0% and FMDV antiviral -11%.
Cc1ccc(S(=O)(=O)N2CCN(CC(=O)Nc3ccc([N+](=O)[O-])cc3)CC2)cc1C was read as Giardia FBPA inh -6%, RE007 growth inh -3%, Sm TGR block -11%, HCMV inh inconclusive, Tb PYK inh -10% and FMDV antiviral -26%.
For O=C(CCc1nc(-c2ccc(F)cc2)no1)Nc1cccc(C(=O)NC2CC2)c1 the results were RE007 growth inh -1%, HCMV inh 34, Tb PYK inh 5% and FMDV antiviral 40µM*.
`COc1cccc(C(=O)NCC(c2ccc(N(C)C)cc2)N2CCc3ccccc32)c1OC` (stereo not given) gave Sm TGR block 42%, HCMV inh -13, Tb PYK inh -10% and FMDV antiviral -1%.
`CCOC(=S)SCC(=O)Nc1nc(-c2ccccc2)cs1` gave Giardia FBPA inh -7%, RE007 growth inh -29%, Sm TGR block -20%, HCMV inh -73*, Tb PYK inh 5% and FMDV antiviral -15%.
Screening O=[N+]([O-])c1ccc(O)c(/C=N/NC(=S)Nc2ccc(Cl)cc2Cl)c1 returned Giardia FBPA inh 17%, RE007 growth inh 1%, Sm TGR block 8%, HCMV inh 0, Tb PYK inh 8% and FMDV antiviral -13%.
For CC(=O)NC(CCS(C)(=O)=O)C(=O)Nc1ccccc1 (stereo not given) the results were Giardia FBPA inh -1%, RE007 growth inh 22%, Sm TGR block -8%, HCMV inh 30, Tb PYK inh 2% and FMDV antiviral -16%.
Screening Cc1oc(S(=O)(=O)N2CCCCC2)cc1NC(=O)Nc1ccc(Cl)cc1 returned Giardia FBPA inh 2%, RE007 growth inh 8%, Sm TGR block 35µM*, HCMV inh -25, Tb PYK inh 6% and FMDV antiviral 13%.
For COc1ccc2c(c1)CC(C(=O)Nc1cc(Cl)ccc1C)CO2 (stereo not given) the results were Sm TGR block -5%, HCMV inh -35, Tb PYK inh 8% and FMDV antiviral 2%.
CC(=O)N1CCc2cc(S(=O)(=O)NCCC(=O)NCCc3ccc(C)cc3)ccc21 was read as Giardia FBPA inh 4%, RE007 growth inh 7%, Sm TGR block 7%, HCMV inh -15, Tb PYK inh 3% and FMDV antiviral inconclusive.
CN(CCCn1cnc2c(OCc3ccccc3)ncnc21)CCc1ccccn1 was read as RE007 growth inh -3%, HCMV inh 5, Tb PYK inh -5% and FMDV antiviral 4%.
Screening Cc1ccccc1C(=O)Nc1cccc(NC(=O)c2ccc(F)cc2)c1 returned Giardia FBPA inh 3%, RE007 growth inh 2%, Sm TGR block -20%, HCMV inh inconclusive, Tb PYK inh -3% and FMDV antiviral -17%.
Screening Cc1c(-c2ccccc2)nnn1-c1ccc(F)c(Cl)c1 returned HCMV inh 28.
For O=C(Nc1ccccc1)C1=C[C@H](C2CCCCC2)C[C@H](OCc2ccc(CO)cc2)O1 the results were Giardia FBPA inh -12%, RE007 growth inh -6%, Sm TGR block -15%, HCMV inh inconclusive, Tb PYK inh 1% and FMDV antiviral 12%.
